# FMDV antiviral – antivirals against foot and mouth disease virus; FMDV antiviral cell-based qHTS; Potency, µM (doses to about 57.9 µM), most hits filed as inhibitors; actives 1.2% (n = 410,000); AID 1159524; calls by dose curve; tested in HEK293T cells; also: read-out not given here; nearly all actives have a fitted effect of over 45% in size
# SARS PLpro yeast-1 – inhibitors of SARS-CoV papain-like protease in yeast; S. cerevisiae expressing SARS-CoV PLpro, growth rescue; Potency, µM (series often up to 32.9 µM), hits mostly activators; actives 0.19% (n = 330,000); AID 485353; calls by dose curve; also: nearly all actives have a fitted effect of over 55% in size
# HCV inhibitor – inhibitors of hepatitis C virus infection; Huh7.5.1 HCVcc-Cre infection, luciferase reporter, 44 h; AID 651820; actives 3.4% (n = 340,000); Potency, µM (titrated, usually from 41.8 µM), actives largely listed as inhibitors; active = well fitted inhibition curve with a large enough effect; inconclusive = small, poorly fitted or top-dose-only effect, or another doubt; inactive = no such curve, though single readings can be large or run the other way
#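 1,000 cells/well; 4 h culture; + compound; + HCVcc-Cre (~0.5 moi); 44 h; luciferase substrate, RT 15 min; read 15 sec.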
# LASV entry inh – blocks Lassa virus binding to or entry into cells. Lassa virus pseudotype entry inhibition, cell reporter. Potency, µM (series often up to 37.9 µM), actives largely listed as inhibitors. actives 1.2% (n = 300,000). AID 540256; calls by dose curve; tested in HEK293 cells; also: nearly all actives have a fitted effect of over 50% in size
# HCMV antiviral – blocks human cytomegalovirus replication | activity change, negative = inhibition, % at 57.5 µM | AID 1259415 | actives 4.5% (n = 410,000) | HFF cells, HCMV-luciferase reporter, 72 h; hits give low values; in the data active = activity change below about -60%; inconclusive = no clear call, values can overlap the other calls; inactive = above about -39%
#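 Luciferase read-out from HCMV-luciferase-infected HFFs (MOI 1 PFU/cell) 72 h post infection at 37C; compounds added after 16 h cell attachment; activity normalized between buffer-only basal and Salinomycin (10uM) inhibitor controls.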
# Marburg entry inh – blocks Marburg virus binding to or entry into cells; AID 540276; Potency, µM (titrated, usually from 37.8 µM), hits mostly inhibitors; Marburg virus pseudotyped entry inhibition, cell reporter; actives 1.8% (n = 300,000); calls by dose curve; tested in HEK293 cells
# SARS PLpro yeast-2 – Validates SARS-CoV PLpro inhibitor hits in yeast; shares compounds with SARS PLpro yeast-1; yeast expressing SARS-CoV PLpro, growth phenotype rescue; calls only; actives 19% (n = 1,000); AID 652038; call rule not given here
# A number is an active result; 0 = inactive; ? = inconclusive; - = not tested or not shown; + = active, no number. Shown are actives, neighbours in structure and some others; about 8% of the full set was active somewhere.
SMILES,FMDV antiviral,SARS PLpro yeast-1,HCV inhibitor,LASV entry inh,HCMV antiviral,Marburg entry inh,SARS PLpro yeast-2
Fc1ccccc1-c1nc(-c2ccccc2)oc1NCc1ccccc1,-,-,-,-,-,0,-
CNC(=O)Oc1ccc2ncccc2c1,0,14µM,0,0,0,0,+
Cc1sc2nc(CSCC(=O)N(C)c3ccccc3)[nH]c(=O)c2c1C,?,?,0,0,?,?,0
CC(C)Oc1ccc(Cn2c(-c3ccco3)n[nH]c2=S)cc1,0,22µM,0,0,0,0,0
CCN(CC)S(=O)(=O)c1ccc(S(=O)(=O)N2CCCC2C(=O)O)cc1 (centres undefined),0,22µM,0,0,0,0,0
Cc1nnc2n(-c3ccccc3)c(=O)c3c4c(sc3n12)COC(C)(C)C4,0,?,0,0,0,0,0
Cc1ccc(C2=NC(C)(C)NC2=O)cc1,0,?,0,0,0,0,0
COc1cc(/C=N/n2c(SC)nnc(C(C)(C)C)c2=O)ccc1O,0,15.8µM,0,0,0,0,0
COc1ccccc1N1CCN(c2ccc(=O)n(CC(=O)NCc3ccc(F)cc3)n2)CC1,?,-,-,0,0,-,-
Cc1cccc(N(C)C(=O)CCNS(=O)(=O)c2ccc3c(c2)CCN3C(=O)C2CC2)c1,0,-,-,0,0,-,-
O=C(N/N=C/c1ccc(OC(=O)c2ccccc2Cl)cc1)c1ccccn1,0,0,0,?,-,?,-
COc1ccc(S(=O)(=O)N2CCc3ccccc32)cc1[N+](=O)[O-],?,0,?,-,0,-,-
Cc1ccc([N+](=O)[O-])cc1S(=O)(=O)Nc1cccc(-c2ccc(N3CCCC3)nn2)c1,0,11.2µM,0,0,0,0,0
COc1cc(Nc2nc(SCc3ccccc3Cl)nc3ccccc23)cc(OC)c1,0,-,-,0,0,-,-
CN(CCNC(=O)Cn1c(=O)sc2ccccc21)Cc1ccccc1,0,?,0,-,0,-,0
CC(C)c1cccc(O)c(=O)c1,0,?,0,-,0,-,0
Cc1cccc(C)c1NC(=O)CC1SC2=NCCN2C1=O (centres undefined),0,?,0,0,0,0,0
COc1cccc(NC(=S)NN2C(C)CCCC2C)c1 (centres undefined),0,?,0,0,0,0,+
COc1ccc(C)cc1NC(=O)C1CCN(S(=O)(=O)c2ccc3[nH]c4c(c3c2)CCCCC4)CC1,0,-,-,0,?,-,-
COc1cc(NC(=O)Cn2c(=O)n(-c3ccccc3)c(=O)c3c4c(sc32)CCCC4)cc(OC)c1,0,-,-,0,0,0,-
Brc1ccccc1OCCN1CCCC1,0,-,0,0,0,0,-
S=C(NNc1ccc2ccccc2c1)NC1CCCCC1,0,-,0,0,-60,?,?
COc1ccc(NC(=S)NN2C(C)CCCC2C)cc1 (centres undefined),0,13µM,0,0,0,0,+
CCN(c1cccc(C)c1)S(=O)(=O)c1cccc(C(=O)O)c1,0,?,0,0,0,0,0
Cc1ccc(Nc2nc(NCCCN3CCOCC3)nc(N)c2[N+](=O)[O-])cc1,0,?,0,0,0,0,0
SMILES,FMDV antiviral,SARS PLpro yeast-1,HCV inhibitor,LASV entry inh,HCMV antiviral,Marburg entry inh,SARS PLpro yeast-2
COc1cc2nc(N3CCCC(O)C3)c(CNCc3ccccc3F)cc2c(OC)c1OC (centres undefined),0,-,-,-,-,-,-
COc1ccc(-c2ccc(CN3C(C(C)C)C(=O)N(Cc4cn(Cc5ccco5)nn4)CCS3(=O)=O)cc2)cc1OC (centres undefined),0,-,-,-,0,-,-
O=C(Cn1c(=O)n(Cc2ccc(C(=O)NCc3ccc4c(c3)OCO4)cc2)c(=O)c2ccccc21)Nc1ccc(F)cc1F,0,-,-,0,?,0,-
CCOC(=O)N1CCc2c(sc(NCc3cccc(F)c3)c2C(=O)Nc2ccc(OC)cc2)C1,0,-,-,?,0,-,-
Cc1ccc(Cn2ncc3c(N4CCCC4)ncnc32)cc1,0,0,?,0,0,0,-
COc1ccc(C2/C=C\CN(CC(C)C)CC(=O)N2Cc2cccc(F)c2)cc1 (centres undefined),0,0,?,-,0,-,-
O=C(O)c1cc(C2CC2)nn1-c1ccccc1,0,?,0,0,0,0,0
O=C1CCC(C(=O)N2CCc3ccccc3C2)CN1CCCN1CCOCC1 (centres undefined),0,0,-,0,0,0,-

# Screening results from PubChem BioAssay.
